# PubChem BioAssay (NCATS)
# Values without a mark were called inactive. Records with an inconclusive call do not appear. Where a call stands in place of a potency, no number is given. Activity calls are given as the source filed them. Calls follow the shape of the dose curve; as a rule, active = well fitted curve in the direction sought with a large enough effect; inconclusive = small, poorly fitted or top-dose-only effect, or another doubt; inactive = no such curve, though single readings can be large; an effect the other way counts as inactive or inconclusive.
# What was measured:
# [1] = system: Nanoluciferase (engineered Oplophorus gracilirostris luciferase); test: Primary Nanoluciferase (NLuc) qHTS assay for identification of artifact compounds. (AID 1845222);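 also: NLuc secreted into diluted conditioned medium of S16 cells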
# Summary of the method: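 Concentration-response data were obtained by luminescence after 5 min with Nano-Glo substrate at 1:100. The enzyme was diluted S16 NLuc-expressing cell medium, preincubated with compound for 15 min at RT. Curves were fitted with a 4-parameter Hill model.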
# [2] = Primary redox qHTS assay for identification of artifact compounds. (AID 1845223)
# Summary of the method: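 Amplex Red (25 uM) and HRP (250 mU/mL) in HBSS, with compounds for 15 min, then 250 uM DTT for 30 min, room temperature, dark. Fluorescence 525/598 nm read; normalized to DMSO and 10 uM DA3003; Hill fit.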
# [3] = Quantitative High-Throughput drug screen in 47 multiple myeloma cell lines against the NCATS MIPE library collection: FR4_PLB cell viability assay (AID 1918924; also: nearly all actives have a fitted effect of over 35% in size; also: potency is read from the fitted curve at half-maximal effect)
# Summary of the method: (§1)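 CellTiter-Glo luminescence (ATP) after 48 h compound exposure, 37C/5% CO2; 500 cells/well; MIPE 4.0 approved/investigational drugs pinned in; DMSO = 100%, media only = 0% viability.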
# [4] = Quantitative High-Throughput drug screen in 47 multiple myeloma cell lines against the NCATS MIPE library collection: Delta47_JCRB cell viability assay (AID 1918925; also: nearly all actives have a fitted effect of over 45% in size; also: potency is read from the fitted curve at half-maximal effect)
# Summary of the method: as §1
# [5] = Quantitative High-Throughput drug screen in 47 multiple myeloma cell lines against the NCATS MIPE library collection: AMO1_DSMZ cell viability assay (AID 1918927; also: nearly all actives have a fitted effect of over 30% in size; also: potency is read from the fitted curve at half-maximal effect)
# Summary of the method: as §1
# [6] = Quantitative High-Throughput drug screen in 47 multiple myeloma cell lines against the NCATS MIPE library collection: Karpas620_DSMZ cell viability assay (AID 1918959); also: nearly all actives have a fitted effect of over 30% in size; also: potency is read from the fitted curve at half-maximal effect
# Summary of the method: as §1
# [7] = Quantitative High-Throughput drug screen in 47 multiple myeloma cell lines against the NCATS MIPE library collection: KMM1_JCRB cell viability assay (AID 1918960); also: nearly all actives have a fitted effect of over 30% in size; also: potency is read from the fitted curve at half-maximal effect
# Summary of the method: (§2)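 ATP readout (CellTiter-Glo), 48 h drug incubation, 37 °C/5% CO2, 500 cells per well; normalisation to DMSO (100%) and media-only (0%) controls.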
# [8] = Quantitative High-Throughput drug screen in 47 multiple myeloma cell lines against the NCATS MIPE library collection: Karpas417_ECACC cell viability assay (AID 1918961); conditions: Karpas417 myeloma viability, CellTiter-Glo ATP luminescence, 48 h; viability (% of DMSO): at 45.8 µM (top of the series) unless noted; also: potency is read from the fitted curve at half-maximal effect
# Summary of the method: (§3)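 Myeloma cells (500 per well) were exposed to MIPE 4.0 compounds by pin transfer and incubated 48 hours at 37C, 5% CO2. Viability was read as ATP by CellTiter-Glo luminescence, normalised to DMSO (100%) and media-only (0%) wells.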
# [9] = Quantitative High-Throughput drug screen in 47 multiple myeloma cell lines against the NCATS MIPE library collection: KHM11_PLB cell viability assay (AID 1918962); also: nearly all actives have a fitted effect of over 35% in size; also: potency is read from the fitted curve at half-maximal effect
# Summary of the method: as §1
# [10] = Quantitative High-Throughput drug screen in 47 multiple myeloma cell lines against the NCATS MIPE library collection: JIM3_ECACC cell viability assay (AID 1918963; also: nearly all actives have a fitted effect of over 35% in size; also: potency is read from the fitted curve at half-maximal effect)
# Summary of the method: as §1
# [11] = Quantitative High-Throughput drug screen in 47 multiple myeloma cell lines against the NCATS MIPE library collection: JIM1_ECACC cell viability assay (AID 1918964; also: potency is read from the fitted curve at half-maximal effect)
# Summary of the method: as §1
# [12] = Quantitative High-Throughput drug screen in 47 multiple myeloma cell lines against the NCATS MIPE library collection: INA6_PLB cell viability assay (AID 1918965; also: nearly all actives have a fitted effect of over 55% in size; also: potency is read from the fitted curve at half-maximal effect)
# Summary of the method: as §3
# [13] = Quantitative High-Throughput drug screen in 47 multiple myeloma cell lines against the NCATS MIPE library collection: H1112_PLB cell viability assay (AID 1918967; also: nearly all actives have a fitted effect of over 30% in size; also: potency is read from the fitted curve at half-maximal effect)
# Summary of the method: as §1
# [14] = Quantitative High-Throughput drug screen in 47 multiple myeloma cell lines against the NCATS MIPE library collection: KMS27_JCRB cell viability assay (AID 1918970); also: nearly all actives have a fitted effect of over 30% in size; also: potency is read from the fitted curve at half-maximal effect
# Summary of the method: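 Luminescent ATP read-out (CellTiter-Glo, 5 min at room temperature) after 48 h compound exposure of 500 KMS27_JCRB cells per well; DMSO wells define full viability and media-only wells zero.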
# [15] = Quantitative High-Throughput drug screen in 47 multiple myeloma cell lines against the NCATS MIPE library collection: ARP1_JJKsccF8 cell viability assay (AID 1918928; also: nearly all actives have a fitted effect of over 40% in size; also: potency is read from the fitted curve at half-maximal effect)
# Summary of the method: as §2
# [16] = Quantitative High-Throughput drug screen in 47 multiple myeloma cell lines against the NCATS MIPE library collection: ARD_JJKsccE7 cell viability assay (AID 1918929; also: potency is read from the fitted curve at half-maximal effect)
# Summary of the method: as §1
# [17] = Quantitative High-Throughput drug screen in 47 multiple myeloma cell lines against the NCATS MIPE library collection: Karpas25_ECACC cell viability assay (AID 1918968; also: potency is read from the fitted curve at half-maximal effect; nearly all actives have a fitted effect of over 35% in size)
# Summary of the method: as §1
# [18] = Quantitative High-Throughput drug screen in 47 multiple myeloma cell lines against the NCATS MIPE library collection: KMS12BM_JCRB cell viability assay (AID 1918971)
# Summary of the method: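 We plated 500 myeloma cells per well, pinned in MIPE 4.0 compounds, and incubated for 48 hours at 37C. ATP was then quantified with CellTiter-Glo, with DMSO and media-only wells defining 100% and 0%.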
# [19] = Quantitative High-Throughput drug screen in 47 multiple myeloma cell lines against the NCATS MIPE library collection: EJM_DSMZ cell viability assay (AID 1918926; also: nearly all actives have a fitted effect of over 30% in size; also: potency is read from the fitted curve at half-maximal effect)
# Summary of the method: as §1
# [20] = Quantitative High-Throughput drug screen in 47 multiple myeloma cell lines against the NCATS MIPE library collection: JJN3_DSMZ cell viability assay (AID 1918966; also: nearly all actives have a fitted effect of over 50% in size; also: potency is read from the fitted curve at half-maximal effect)
# Summary of the method: as §1
smiles,measurement,setting,value
O=C(NOC[C@H](O)CO)c1ccc(F)c(F)c1Nc1ccc(I)cc1F,outcome,[1],inactive
same,outcome,[2],inactive
same,Potency,[3],inactive
same,Potency,[4],0.0118 µM (active)
same,Potency,[5],3.72 µM (active)
same,Potency,[6],0.0469 µM (active)
same,Potency,[7],0.0187 µM (active)
same,Potency,[8],0.0469 µM (active)
same,Potency,[9],0.0132 µM (active)
same,Potency,[10],0.166 µM (active)
same,Potency,[11],1.66 µM (active)
same,Potency,[12],0.0332 µM (active)
same,Potency,[13],0.0148 µM (active)
same,Potency,[14],0.0105 µM (active)
O=C(Nc1cccnc1)N1CCC(Cc2cccc(Oc3ccc(C(F)(F)F)cn3)c2)CC1,outcome,[1],inactive
same,outcome,[2],inactive
same,Potency,[3],16.6 µM (active)
same,Potency,[4],9.35 µM (active)
same,Potency,[5],9.35 µM (active)
same,Potency,[15],18.7 µM (active)
same,Potency,[16],11.8 µM (active)
same,Potency,[6],14.8 µM (active)
same,Potency,[7],7.43 µM (active)
same,Potency,[12],11.8 µM (active)
same,Potency,[13],10.5 µM (active)
same,Potency,[17],9.35 µM (active)
same,Potency,[14],16.6 µM (active)
same,Potency,[18],13.2 µM (active)
CN(C)C(=O)c1ccc(S(=O)(=O)c2ccc(NC(=O)[C@@](C)(O)C(F)(F)F)c(Cl)c2)cc1,outcome,[1],inactive
same,outcome,[2],inactive
same,Potency,[4],10.5 µM (active)
same,Potency,[19],23.5 µM (active)
same,Potency,[5],14.8 µM (active)
same,Potency,[17],3.72 µM (active)
same,Potency,[14],14.8 µM (active)
CNC(=O)c1ccccc1Sc1ccc2c(/C=C/c3ccccn3)n[nH]c2c1,outcome,[1],inactive
same,outcome,[2],inactive
Cc1cc(SCc2sc(-c3ccc(C(F)(F)F)cc3)nc2C)ccc1OCC(=O)O,outcome,[1],inactive
same,outcome,[2],inactive
same,Potency,[3],inactive
same,Potency,[5],inactive
same,Potency,[15],inactive
same,Potency,[16],inactive
same,Potency,[6],inactive
same,Potency,[7],inactive
same,Potency,[10],18.7 µM (active)
same,Potency,[12],18.7 µM (active)
same,Potency,[13],inactive
same,Potency,[14],inactive
OCCn1cc(-c2cnc3nnn(Cc4ccc5ncccc5c4)c3n2)cn1,outcome,[1],inactive
same,outcome,[2],inactive
same,Potency,[3],inactive
same,Potency,[4],inactive
same,Potency,[5],inactive
same,Potency,[15],inactive
same,Potency,[16],inactive
same,Potency,[6],inactive
same,Potency,[10],inactive
same,Potency,[11],inactive
same,Potency,[12],inactive
same,Potency,[13],inactive
same,Potency,[17],14.8 µM (active)
same,Potency,[14],inactive
same,Potency,[18],18.7 µM (active)
CC[C@@H](C)[C@H](NC(=O)[C@H](CC1CCCCC1)NC(=O)c1ccno1)C(=O)N1CCC2(CCc3ccccc32)CC1,outcome,[1],inactive
same,outcome,[2],inactive
same,Potency,[3],13.2 µM (active)
same,Potency,[5],inactive
same,Potency,[16],inactive
same,Potency,[6],inactive
same,Potency,[7],inactive
same,viability (% of DMSO),[8],124% (active)
same,Potency,[9],inactive
same,Potency,[12],inactive
same,Potency,[14],inactive
same,Potency,[18],9.35 µM (active)
CC[C@H](Nc1ncnc2nc[nH]c12)c1nc2cccc(F)c2c(=O)n1-c1ccccc1,"activity, negative = inhibition",[1],-6.53% [at 11.6 µM]
same,redox activity (% of DA3003),[2],6.84% [at 11.5 µM]
same,Potency,[3],20.9 µM (active)
same,Potency,[4],5.26 µM (active)
same,Potency,[19],14.8 µM (active)
same,Potency,[5],inactive
same,Potency,[15],20.9 µM (active)
same,Potency,[6],inactive
same,Potency,[7],inactive
same,Potency,[8],inactive
same,Potency,[9],4.69 µM (active)
same,Potency,[10],16.6 µM (active)
same,Potency,[12],13.2 µM (active)
same,Potency,[20],10.5 µM (active)
same,Potency,[13],2.64 µM (active)
same,Potency,[17],11.8 µM (active)
same,Potency,[18],18.7 µM (active)
CS(=O)(=O)c1ccc(C(=O)Nc2ccc(Cl)c(-c3ccccn3)c2)c(Cl)c1,outcome,[1],inactive
same,outcome,[2],inactive
same,Potency,[3],inactive
same,Potency,[19],inactive
same,Potency,[15],inactive
same,Potency,[16],inactive
same,Potency,[6],inactive
same,Potency,[7],inactive
same,Potency,[11],inactive
same,Potency,[12],4.18 µM (active)
same,Potency,[20],inactive
same,Potency,[17],9.35 µM (active)
Cc1csc(NC(=O)c2sc3nc4c(c(C(F)(F)F)c3c2N)CCC4)n1,outcome,[1],inactive
same,outcome,[2],inactive
same,Potency,[3],inactive
same,Potency,[4],inactive
same,Potency,[5],inactive
same,Potency,[16],inactive
same,Potency,[6],inactive
same,Potency,[7],inactive
same,Potency,[9],inactive
same,Potency,[10],inactive
same,Potency,[13],inactive
same,Potency,[17],1.48 µM (active)
same,Potency,[14],inactive
same,Potency,[18],16.6 µM (active)
CC(C)(N)C(=O)N[C@H](COCc1ccccc1)C(=O)N1CCC2(CC1)CN(S(C)(=O)=O)c1ccccc12,outcome,[1],inactive
same,outcome,[2],inactive
same,Potency,[3],16.6 µM (active)
same,Potency,[4],7.43 µM (active)
same,Potency,[5],inactive
same,Potency,[16],inactive
same,Potency,[6],inactive
same,Potency,[7],inactive
same,Potency,[8],inactive
same,Potency,[9],18.7 µM (active)
same,Potency,[10],7.43 µM (active)
same,Potency,[11],inactive
same,Potency,[12],10.5 µM (active)
same,Potency,[20],3.72 µM (active)
same,Potency,[17],16.6 µM (active)
same,Potency,[14],5.26 µM (active)
same,Potency,[18],14.8 µM (active)
Clc1ccc(Nc2nnc(Cc3ccncc3)c3ccccc23)cc1,outcome,[1],inactive
same,outcome,[2],inactive
same,Potency,[3],inactive
same,Potency,[19],18.7 µM (active)
same,Potency,[5],inactive
same,Potency,[6],1.66 µM (active)
same,Potency,[7],inactive
same,Potency,[10],20.9 µM (active)
same,Potency,[11],inactive
same,Potency,[12],16.6 µM (active)
same,Potency,[14],inactive
same,Potency,[18],20.9 µM (active)
